Assay results published in PubChem BioAssay (NCI).
Compounds without any hit were thinned out: in the full panel of roughly 83,000, 20% have a hit.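 Compound tested at a single concentration for 48 hours in 96-well plates; a percent growth value below 10 was scored as active.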 Activity calls are given as the source filed them.

Each compound was assayed on HOP-92 NSCLC (assay: NCI-60 one-dose screen, 48 h (100 = growth as untreated, 0 = no growth, -100 = all killed)). Conditions: 10 µM unless noted.
Protocol: Growth inhibition of the HOP-92 human Non-Small Cell Lung tumor cell line is measured as a screen for anti-cancer activity. Cells are grown in 96 well plates and exposed to the test compound for 48 hours. Compounds are tested at a single concentration, which is 10^-5 M for most compounds. The reported endpoint is percent growth (GI% or GIPRCNT), where numbers from 0 - 100% represent growth inhibition, and numbers from -100% - 0 represent cell death. For example, a value of 40 represents 60% growth inhibition. A value of 0 means no net growth occurred over the course of the experiment. A value of -40 indicates 40% of cells at the beginning of the experiment died by the end of the experiment. A value of -100 means all cells are dead at the end of the experiment.
NCI-60 Human Tumor Cell Lines Screen was performed using the standard one-dose NCI protocol, which is described in more detail at https://dtp.cancer.gov/discovery_development/nci-60/default.htm.
Compounds with GIPRCNT values below 10 were considered active. Activity score was based on GIPRCNT using the following formula: […]
Score is 0 for GIPRCNT values of 100 or above, 50 for GIPRCNT values of 0, and 100 for GIPRCNT values of -100.
With `COc1ccc(CN2C(=O)OC(C)(COC(C)=O)C2=O)cc1` (stereo not given) the growth was 100% (inactive). In the case of `CC(C)(Sc1cc(C(C)(C)C)c(O)c(C(C)(C)C)c1)Sc1cc(C(C)(C)C)c(OC(=O)CCC(=O)O)c(C(C)(C)C)c1`, the growth is reported as 35.8% (inactive). For `Cc1ccc(NC(=O)c2sc3nc(C)c(C(O)c4ccccc4)cc3c2N)cc1` (stereo not given), the growth was 58.8% (inactive). `c1csc(-c2cn3nc(-c4c[nH]c5ccccc45)sc3n2)c1` was tested, and the growth was 38.3% (inactive). For `COc1c2c(cc3c1C(=O)N[C@@H]1[C@@H](O)[C@@H](O)[C@H](O)C[C@@H]31)OCCO2`, the growth was 91.6% (inactive). `N#Cc1c(-c2ccc(Br)cc2)nc2c(N=Nc3ccc(S(N)(=O)=O)cc3)c(N)nn2c1N` was tested, and the growth was 31.5% (inactive). `COc1cc2c(c(OC)c1OC)C(=O)CC(c1cccc(C(=O)Nc3ccccc3Br)c1)O2` (stereo not given) was tested, and the growth was 68.4% (inactive). In the case of `O=S(=O)(Nc1cc(F)cc(F)c1)c1ccc(-c2cnc(C3CC3)o2)cc1`, the growth is reported as 42.5% (inactive). For `COc1ccc(/C=C(\C(=O)NCc2cccnc2)S(=O)(=O)c2ccccc2)cc1OC`, the growth was 43.5% (inactive). For `COc1ccc(C2[C@@H](c3ccccc3)C(=O)N2c2cc(OC)c(OC)c(OC)c2)cc1F` (stereo not given in full), the growth was 28.1% (inactive). `C/C(=N\Nc1ccccc1)c1ccc(NC2=CC(=O)c3ccccc3C2=O)cc1` was tested, and the growth was 113% (inactive). With `O=C(/C=C/c1ccccc1)c1cccc2ccccc12` the growth was 47.3% (inactive). For `COc1cccc(CNc2c3ccccc3nc3ccccc23)c1OC`, the growth was -2.4% (active). `Clc1cccc(C2Cc3cnccc3-c3[nH]c4ccncc4c32)c1` (stereo not given) was tested, and the growth was 39.1% (inactive). With `O=C1NC(=O)C(c2coc3cc(Br)ccc23)=C1c1c[nH]c2ccccc12` the growth was 70.4% (inactive). For `O=C(NCCN1CCOCC1)OCc1ccc2c(Cl)cc(Cl)c(O)c2n1`, the growth was 77.3% (inactive). `O=C(Oc1ccc2c(c1)sc1nc(-c3ccccc3)[nH]c(=O)c12)C(F)(F)F` was tested, and the growth was 54.1% (inactive). In the case of `CC(C)(C)CC(C)(C)Nc1c(-c2c(O)c3ccccc3oc2=O)nc2sc3ccccc3n12`, the growth is reported as 10.8% (inactive). `O=[N+]([O-])c1ccccc1Nc1ccc2ccccc2c1` was tested, and the growth was 82.9% (inactive). For `CCN(CC)CCn1c2ccc(OC)cc2c2sc3cc(O)ccc3c(=O)c21`, the growth was 61.8% (inactive). With `COc1cc(/C=C/c2cn[nH]c2-c2ccc(C)cc2)cc(OC)c1OC` the growth was 45.6% (inactive). In the case of `C=C[C@@]1(C)CC(=O)[C@@H](C(C)(C)c2cn(C)c3ccc(Br)cc23)C[C@@H]1O[Si](C)(C)C(C)(C)C`, the growth is reported as 83.6% (inactive). `CS(=O)(=O)Nc1cc(-c2ccc3ncnc(Nc4ccc(OCc5ccccn5)c(Cl)c4)c3c2)cnc1Cl` was tested, and the growth was -6.05% (active). For `CCN1C2CCC1/C(=C\c1ccccc1)C(=O)/C2=C/c1ccccc1`, the growth was 58.5% (inactive). In the case of `COc1cc(-c2ccc(-c3ccc(C(=N)N)cc3)s2)cc(OC)c1OC`, the growth is reported as 43.4% (inactive). With `CC1(C)N=C(N)N=C(N)N1c1ccc(S(=O)(=O)Nc2nccs2)cc1` the growth was 87.2% (inactive). In the case of `O=C(c1ccc(Br)cc1)C(Br)C(c1ccc(Cl)cc1)C(c1ccccc1)[N+](=O)[O-]` (stereo not given), the growth is reported as 107% (inactive). For `COC12C=C/C(=C(/C(=O)OCc3cncnc3)C(=O)CCCCCCCCC3(OC)C=C/C(=C(/C(=O)OCc4cncnc4)C(=O)CCCCCCCC1)O3)O2`, the growth was -59.7% (active). With `Cc1sc2nc(NCCN)[nH]c(=O)c2c1C` the growth was 87.7% (inactive). In the case of `C=CC(CC(c1ccccc1)(c1ccccc1)c1ccccc1)N(CC)CC` (stereo not given), the growth is reported as 54.8% (inactive). In the case of `O=Nc1ccc(NC(=O)Nc2ccc([N+](=O)[O-])cc2)cc1`, the growth is reported as 56.5% (inactive). In the case of `CCCCCCCCn1ccc2cc(NC(=O)CN=[N+]=[N-])ccc21`, the growth is reported as 111% (inactive). In the case of `CCOC(=O)c1c(C)nc2c(c1N)C(=O)C(=O)N2Cc1ccc(OC)cc1`, the growth is reported as 39.6% (inactive). For `C=C(C)[C@@H]1CC[C@]2(COC3CCCCO3)CC[C@]3(C)[C@H](CC[C@@H]4[C@@]5(C)C=C(C=O)C(=O)C(C)(C)[C@@H]5CC[C@]43C)[C@@H]12` (stereo not given in full), the growth was -91.6% (active). With `CC(=O)N1N=C(c2ccc(Nc3nc(Nc4ccc(F)cc4)nc(Nc4ccc(F)cc4)n3)cc2)CC1c1ccc(N(C)C)cc1` (stereo not given) the growth was 35.3% (inactive). With `COc1cc([C@@H](CCO)C[C@H](C)c2ccc3ccccc3c2)cc(OC)c1OC` the growth was 30.8% (inactive). For `CCOC(=O)NC(=S)n1oc(=O)c2ccccc21`, the growth was 86.2% (inactive). With `COc1ccc(/C=N/Nc2c3ccccc3nc3ccccc23)cc1` the growth was 90.2% (inactive). With `Cc1c2ccccc2nc2cc3c(cc12)[C@H]1CC[C@]2(C)C(=O)CC[C@H]2[C@@H]1CC3` the growth was 86.9% (inactive). `N#Cc1c(-c2ccccc2)nc2c(c(-c3ccc(Cl)cc3)nn2-c2ccccc2)c1-c1ccc([N+](=O)[O-])cc1` was tested, and the growth was 103% (inactive).
